Data as given in PubChem BioAssay (NCATS).
Inconclusive results are not listed. Entries that show only a call come without a potency. Calls of active or inactive are those of the source. The call rests on the fitted dose curve; in most records, active means well fitted inhibition curve with a large enough effect; inconclusive means small, poorly fitted or top-dose-only effect; inactive means flat fitted curve, though single readings scatter.

system: Zika virus NS2B-NS3 protease; assay: Primary screen GU AMC qHTS for Zika virus inhibitors (AID 1347154); conditions: Zika NS2B-NS3 unlinked protease, AMC fluorogenic substrate; series mostly up to 54.1 µM; further: nearly all actives have a fitted effect of over 70% in size
Outline: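 Unlinked Zika NS2B hydrophilic domain/NS3 protease domain noncovalent complex (25 nM final) in 10 mM Tris-HCl pH 8.0, 0.01% Tween 20, with AMC peptide substrate. Fluorescence (ex 340, em 450 nm) change over 15 min, room temperature; percent inhibition fitted to 4-parameter Hill equation.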

| SMILES | outcome |
| --- | --- |
| CN(C)CC/C=C1\c2ccccc2COc2ccccc21 | inactive |
| CN(C)CCCN1c2ccccc2Sc2ccc(C(F)(F)F)cc21 | inactive |
| NC(=O)c1ncn([C@@H]2O[C@H](CO)[C@@H](O)[C@H]2O)c1O | inactive |
| CC(=O)Oc1cc(C(C)C)c(OCCN(C)C)cc1C | inactive |
| O=C(CCCN1CCC(O)(c2cccc(C(F)(F)F)c2)CC1)c1ccc(F)cc1 | inactive |

target: Lysine-specific demethylase 5B (Homo sapiens) (UniProt Q9UGL1); assay: Optimization screen for KDM5B Histone Demethylases FDH coupled qHTS against the LOPAC library (AID 1347166); conditions: KDM5B demethylation, FDH-coupled NADH fluorescence (FDH is formaldehyde dehydrogenase); series mostly up to 57.5 µM; further: potency means the concentration at half of the fitted maximal effect
Outline: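 KDM5BDeltaAP (200nM final) in 50mM HEPES pH 7.5, 0.01% Tween-20 was preincubated with compound for 10 min at room temperature. A substrate mix of 12.5uM H3K4Me3, 25uM a-ketoglutarate, ascorbate, Fe2+, NAD+ and formaldehyde dehydrogenase was then added. NADH fluorescence (340/450 nm) was read initially and after 30 min.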

Sequence of Lysine-specific demethylase 5B (Homo sapiens) (Q9UGL1 whole entry, looked up): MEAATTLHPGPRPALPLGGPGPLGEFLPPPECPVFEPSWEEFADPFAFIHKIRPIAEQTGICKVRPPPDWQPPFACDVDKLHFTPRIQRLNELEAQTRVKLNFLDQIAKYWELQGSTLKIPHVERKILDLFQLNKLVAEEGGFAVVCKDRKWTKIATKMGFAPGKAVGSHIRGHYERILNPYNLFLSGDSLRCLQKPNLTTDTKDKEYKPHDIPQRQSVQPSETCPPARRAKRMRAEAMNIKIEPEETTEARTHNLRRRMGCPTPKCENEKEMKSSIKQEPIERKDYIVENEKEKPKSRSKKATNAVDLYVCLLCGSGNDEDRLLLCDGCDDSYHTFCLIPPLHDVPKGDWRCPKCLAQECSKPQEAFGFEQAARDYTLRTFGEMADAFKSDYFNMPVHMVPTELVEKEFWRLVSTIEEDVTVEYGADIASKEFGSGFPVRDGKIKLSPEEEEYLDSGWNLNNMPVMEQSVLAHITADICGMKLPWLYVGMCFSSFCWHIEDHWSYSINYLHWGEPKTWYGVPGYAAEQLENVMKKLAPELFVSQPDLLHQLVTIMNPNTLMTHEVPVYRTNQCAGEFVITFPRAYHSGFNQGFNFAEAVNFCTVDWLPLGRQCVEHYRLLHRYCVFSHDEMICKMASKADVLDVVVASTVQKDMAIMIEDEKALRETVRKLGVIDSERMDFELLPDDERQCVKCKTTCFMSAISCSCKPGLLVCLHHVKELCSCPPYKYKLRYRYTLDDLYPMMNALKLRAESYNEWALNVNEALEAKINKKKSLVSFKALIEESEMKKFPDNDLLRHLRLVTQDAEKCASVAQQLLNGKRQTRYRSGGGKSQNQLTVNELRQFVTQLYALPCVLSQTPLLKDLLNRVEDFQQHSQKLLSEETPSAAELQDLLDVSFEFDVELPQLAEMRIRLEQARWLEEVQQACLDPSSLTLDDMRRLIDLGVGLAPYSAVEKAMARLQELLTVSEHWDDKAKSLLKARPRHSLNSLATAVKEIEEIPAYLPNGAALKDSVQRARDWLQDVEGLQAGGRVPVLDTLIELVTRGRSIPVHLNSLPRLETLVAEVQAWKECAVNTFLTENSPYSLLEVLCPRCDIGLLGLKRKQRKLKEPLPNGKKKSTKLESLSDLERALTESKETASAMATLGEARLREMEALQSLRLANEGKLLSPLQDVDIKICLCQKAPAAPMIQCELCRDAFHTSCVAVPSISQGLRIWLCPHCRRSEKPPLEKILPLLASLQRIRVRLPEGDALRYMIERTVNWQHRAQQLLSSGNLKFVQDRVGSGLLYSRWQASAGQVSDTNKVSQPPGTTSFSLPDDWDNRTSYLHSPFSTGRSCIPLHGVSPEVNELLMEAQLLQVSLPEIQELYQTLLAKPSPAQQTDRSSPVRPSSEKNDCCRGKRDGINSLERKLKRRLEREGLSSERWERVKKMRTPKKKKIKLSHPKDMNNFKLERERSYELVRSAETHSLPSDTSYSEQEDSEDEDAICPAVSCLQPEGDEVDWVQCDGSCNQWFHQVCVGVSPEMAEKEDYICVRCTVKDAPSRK

| SMILES | Potency |
| --- | --- |
| CN(C)CC/C=C1\c2ccccc2COc2ccccc21 | inactive |
| Nc1nc(N)c2nc(-c3ccccc3)c(N)nc2n1 | 39.8 µM (active) |
| OC(CCN1CCCCC1)(c1ccccc1)C1CCCCC1 (stereo unspecified) | inactive |
| CN(C)CCCN1c2ccccc2Sc2ccc(C(F)(F)F)cc21 | inactive |
| COCCc1ccc(OCC(O)CNC(C)C)cc1 (stereo unspecified) | inactive |
| NC(=O)c1ncn([C@@H]2O[C@H](CO)[C@@H](O)[C@H]2O)c1O | inactive |
| CN(C)C(=O)Oc1ccc[n+](C)c1 | inactive |
| CC(C)(C)NCC(O)c1cc(O)cc(O)c1 (stereo unspecified) | inactive |
| NCCCNCCSP(=O)(O)O | inactive |
| CN1C[C@H](C(=O)N[C@]2(C)O[C@@]3(O)[C@@H]4CCCN4C(=O)[C@H](Cc4ccccc4)N3C2=O)C[C@@H]2c3cccc4[nH]cc(c34)C[C@H]21 | inactive |
| C[C@H](CS)C(=O)N1CCC[C@H]1C(=O)O | inactive |
| COC(=O)C1=C(C)NC(C)=C(C(=O)OC(C)(C)CN(C)CCC(c2ccccc2)c2ccccc2)C1c1cccc([N+](=O)[O-])c1 (stereo unspecified) | inactive |
| CN/C(=C\[N+](=O)[O-])NCCSCc1ccc(CN(C)C)o1 | inactive |
| CC(=O)Oc1cc(C(C)C)c(OCCN(C)C)cc1C | inactive |
| C[C@]12C=CC(=O)C=C1CC[C@H]1[C@@H]3C[C@@H](O)[C@](O)(C(=O)CO)[C@@]3(C)C[C@H](O)[C@@]12F | inactive |
| CC(=O)[C@@]1(O)CC[C@H]2[C@@H]3CCC4=CC(=O)CC[C@]4(C)[C@H]3CC[C@@]21C | inactive |

| SMILES | Potency |
| --- | --- |
| O=C(CCCN1CCC(O)(c2cccc(C(F)(F)F)c2)CC1)c1ccc(F)cc1 | inactive |
| CN(C)CC[C@@H](c1ccc(Br)cc1)c1ccccn1 | inactive |
| OCCN1CCN(CCCN2c3ccccc3C=Cc3ccccc32)CC1 | inactive |
| O=C(O)CP(=O)(O)O | inactive |
| CC(=O)[C@]1(O)Cc2c(O)c3c(c(O)c2[C@@H](O[C@H]2C[C@H](N)[C@H](O)[C@H](C)O2)C1)C(=O)c1ccccc1C3=O | inactive |
| CCN(CC)CCNC(=O)c1ccc(NC(C)=O)cc1 | inactive |
| CC(=O)OCC1=C(C(=O)O)N2C(=O)[C@@H](NC(=O)Cc3cccs3)[C@H]2SC1 | inactive |
| CN(C)CCCN1c2ccccc2Sc2ccccc21 | inactive |
| O=C1NCN(c2ccccc2)C12CCN(CCCC(c1ccc(F)cc1)c1ccc(F)cc1)CC2 | inactive |
| CC[N+](C)(C)c1cccc(O)c1 | inactive |
| NC/C=C/C(=O)O | inactive |
| N[C@@H](COP(=O)(O)O)C(=O)O | inactive |
| CC(C(=O)O)c1ccc(CC2CCCC2=O)cc1 (stereo unspecified) | inactive |
| CCCCNC(=O)NS(=O)(=O)c1ccc(C)cc1 | inactive |
| CCC(=O)c1ccc2c(c1)N(CCCN(C)C)c1ccccc1S2 | inactive |
